Calls of active or inactive are those of the source. Rule for the calls: active = hit-call score of the fitted dose curve at least 0.9, where 1 is the maximum; inactive = score below 0.9.
Legend:
Details in all cases: mRNA level, 48 h; actives raise or lower the signal
[1] = read-out: Peroxisomal acyl-coenzyme A oxidase 1 (ACOX1) gene, ACOX1 (gene 51); assay: LTEA_HepaRG_ACOX1: Life Technologies and Expression Analysis (LTEA) Assay for Peroxisomal acyl-coenzyme A oxidase 1 (ACOX1) gene using HepaRG (AID 2283467)
Method in brief: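 ACOX1 transcript levels were quantified by TaqMan qRT-PCR against three housekeeping genes after 48 h chemical exposure of differentiated human HepaRG cells. Exposure used eight half-log steps topping at 100 uM, 0.5% DMSO vehicle, in duplicate. Bidirectional curve fits were made relative to DMSO.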

[2] = read-out: Alkaline Phosphatase, Placental (ALPP) gene, ALPP (gene 250); assay: LTEA_HepaRG_ALPP: Life Technologies and Expression Analysis (LTEA) Assay for Alkaline Phosphatase, Placental (ALPP) gene using HepaRG (AID 2283468)
Method in brief: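 Using human liver HepaRG cells, chemicals are tested in duplicate over 48 h at half-log concentrations topping at 100 uM; phenobarbital 1 mM serves as induction control. ALPP mRNA change by qRT-PCR, bidirectional fit against vehicle.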

[3] = read-out: Bcl-2 (BAD) gene, BAD (gene 572); assay: LTEA_HepaRG_BAD: Life Technologies and Expression Analysis (LTEA) Assay for Bcl-2 (BAD) gene using HepaRG (AID 2283469)
Method in brief: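 Read-out: qRT-PCR of BAD mRNA, normalized to three housekeeping genes. Human HepaRG cultures got 48 h chemical exposure in 0.5% DMSO, duplicate eight-point half-log series topping at 100 uM. Gain or loss of signal fitted versus DMSO vehicle.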

[4] = read-out: Bcl-2 (BAX) gene, BAX (gene 581); assay: LTEA_HepaRG_BAX: Life Technologies and Expression Analysis (LTEA) Assay for Bcl-2 (BAX) gene using HepaRG (AID 2283470)
Method in brief: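 Human HepaRG cells treated in duplicate for 48 h across eight concentrations (max 100 uM, 0.5% DMSO); BAX expression measured by qRT-PCR.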

[5] = read-out: adenosine kinase (ADK) gene, ADK (gene 132); assay: LTEA_HepaRG_ADK: Life Technologies and Expression Analysis (LTEA) Assay for adenosine kinase (ADK) gene using HepaRG (AID 2283471)
Method in brief: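 HepaRG (human liver), 48 h chemical exposure, 8-pt half-log series, top 100 uM, 0.5% DMSO vehicle. Readout: ADK mRNA by qRT-PCR vs housekeeping genes; bidirectional curve fit relative to DMSO baseline.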

[6] = read-out: Alpha-fetoprotein (AFP) gene, AFP (gene 174); assay: LTEA_HepaRG_AFP: Life Technologies and Expression Analysis (LTEA) Assay for Alpha-fetoprotein (AFP) gene using HepaRG (AID 2283472);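 for AC50: AFP transcript by TaqMan qRT-PCR normalized to ACTB GAPDH and POLR2A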
Method in brief: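 Measures AFP mRNA change in HepaRG after 48 h chemical exposure (8 half-log concentrations, highest 100 uM, 0.5% DMSO). Fold change relative to DMSO, fitted in both directions.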

[7] = read-out: BCL2L11 (gene 10018); assay: LTEA_HepaRG_BCL2L11: Life Technologies and Expression Analysis (LTEA) Assay for Bcl-2 (BCL2L11) gene using HepaRG (AID 2283473)
Method in brief: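 Human hepatic HepaRG cultures are treated 48 h with test chemicals (maximum 100 uM, 0.5% DMSO vehicle). Expression of BCL2L11 is measured by qRT-PCR against ACTB, GAPDH and POLR2A, with activity in either direction scored relative to vehicle.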

[8] = read-out: Apolipoprotein A-V (APOA5) gene, APOA5 (gene 116519); assay: LTEA_HepaRG_APOA5: Life Technologies and Expression Analysis (LTEA) Assay for Apolipoprotein A-V (APOA5) gene using HepaRG (AID 2283474)
Method in brief: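 Concentration-response of APOA5 expression in HepaRG: eight half-log doses to 100 uM, 48 h, qRT-PCR normalized to ACTB/GAPDH/POLR2A, bidirectional fitting with 0.5% DMSO as baseline.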

[9] = read-out: Apoptosis regulator Bcl-2 (Homo sapiens) (UniProt P10415); assay: LTEA_HepaRG_BCL2: Life Technologies and Expression Analysis (LTEA) Assay for Bcl-2 gene using HepaRG (AID 2283475);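 note: BCL2 transcript by TaqMan qRT-PCR normalised to ACTB GAPDH and POLR2A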
Method in brief: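 Each chemical was tested in duplicate on HepaRG cultures held in serum-free induction medium for 48 h, highest concentration 100 uM with half-log dilutions. Transcript levels came from multiplexed qRT-PCR, normalised to housekeeping genes; activity was scored in either direction relative to DMSO.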

[10] = read-out: Bcl-2 (BID) gene, BID (gene 637); assay: LTEA_HepaRG_BID: Life Technologies and Expression Analysis (LTEA) Assay for Bcl-2 (BID) gene using HepaRG (AID 2283476)
Method in brief: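 Assay used HepaRG hepatic cells treated 48 h in serum-free medium with half-log dilutions from 100 uM. Endpoint: BID mRNA, qRT-PCR, normalized to ACTB/GAPDH/POLR2A.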

Measured: AC50

Chain of Apoptosis regulator Bcl-2 (Homo sapiens) (P10415 whole entry, looked up): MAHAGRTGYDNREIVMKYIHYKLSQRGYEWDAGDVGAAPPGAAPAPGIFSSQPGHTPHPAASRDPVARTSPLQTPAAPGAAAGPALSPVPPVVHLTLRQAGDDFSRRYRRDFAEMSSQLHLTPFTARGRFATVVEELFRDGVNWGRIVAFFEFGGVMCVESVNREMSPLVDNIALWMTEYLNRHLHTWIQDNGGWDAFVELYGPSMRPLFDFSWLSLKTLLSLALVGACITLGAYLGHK

CCOP(=S)(Oc1cnc(C(C)(C)C)nc1)OC(C)C (stereo not drawn)
inactive: [2] | [3] | [4] | [5] | [7] | [8] | [9]
active: [1] 2.27 µM | [6] 19.4 µM

CC(C)N(C(=O)SCC(Cl)=C(Cl)Cl)C(C)C
inactive: [1] | [2] | [3] | [4] | [5] | [6] | [7] | [8] | [9]

COc1cc(OC)nc(Sc2cccc(Cl)c2C(=O)O)n1
inactive: [1] | [2] | [3] | [4] | [5] | [6] | [7] | [8] | [9]

CCC(=NOC/C=C/Cl)C1=C(O)CC(C2CCOCC2)CC1=O (stereo not drawn)
inactive: [1] | [2] | [3] | [4] | [5] | [6] | [7] | [8] | [9]

CCOP(=O)(NC(C)C)Oc1ccc(SC)c(C)c1 (stereo not drawn)
inactive: [1] | [2] | [3] | [4] | [5] | [7] | [8] | [9]
active: [6] 16.5 µM

CCNc1nc(Cl)nc(NC(C)(C)C#N)n1
inactive: [1] | [2] | [3] | [4] | [5] | [6] | [7] | [8] | [9]

CC(C)[C@H](C(=O)O[C@H](C#N)c1cccc(Oc2ccccc2)c1)c1ccc(Cl)cc1
inactive: [1] | [2] | [3] | [4] | [5] | [7] | [8] | [9]
active: [6] 24.7 µM

CCCOc1nn(C(=O)NS(=O)(=O)c2ccccc2C(=O)OC)c(=O)n1C
inactive: [1] | [2] | [3] | [4] | [5] | [6] | [7] | [8] | [9]

Cc1cc(C2CC2)nc(Nc2ccccc2)n1
inactive: [1] | [2] | [3] | [4] | [5] | [6] | [7] | [8] | [9]

Cc1ccn2nc(S(=O)(=O)Nc3c(F)cccc3F)nc2n1
inactive: [1] | [2] | [3] | [4] | [5] | [6] | [7] | [8] | [9]

CCCSP(=O)(OCC)Oc1ccc(Br)cc1Cl (stereo not drawn)
inactive: [1] | [2] | [3] | [4] | [5] | [6] | [7] | [8] | [9]

CCCSP(=O)(OCC)SCCC
inactive: [1] | [2] | [3] | [4] | [5] | [6] | [7] | [9]
active: [8] 12.9 µM

CNC(=O)ON=C(C)SC
inactive: [1] | [2] | [3] | [4] | [5] | [6] | [7] | [8] | [9]

COP(=O)(NC(C)=O)SC (stereo not drawn)
inactive: [1] | [2] | [3] | [4] | [5] | [6] | [7] | [8] | [9]

CNC(=O)ON=C(SC)C(=O)N(C)C
inactive: [1] | [2] | [3] | [4] | [5] | [6] | [7] | [8] | [9]

CN(C)[C@@H]1C(=O)C(C(N)=O)=C(O)[C@@]2(O)C(=O)C3=C(O)c4c(O)cccc4[C@@](C)(O)[C@H]3[C@H](O)[C@@H]12
inactive: [1] | [2] | [3] | [4] | [5] | [6] | [7] | [8] | [9]

CN1COCN(Cc2cnc(Cl)s2)C1=N[N+](=O)[O-]
inactive: [1] | [2] | [3] | [4] | [5] | [6] | [7] | [8] | [9] | [10]

CC1=NNC(=O)N(/N=C/c2cccnc2)C1
inactive: [1] | [2] | [3] | [5] | [6] | [7] | [8] | [9] | [10]
